Bioassay records from PubChem BioAssay.
An excerpt weighted towards active compounds, which were near 19% of everything screened.
HT1080 IDH1KD tx = qHTS for induction of synthetic lethality in tumor cells producing 2HG: qHTS for the HT-1080-IDH1KD cell line; HT-1080 IDH1 knockdown viability, ATP luminescence, 48 h; Potency, µM (series often up to 46.1 µM), usual class: cytotoxic; actives 2% (n = 360,000)
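Viability of IDH1-knockdown HT-1080 fibrosarcoma cells was assessed by CellTiter-Glo after 48 h at 37 °C with titrated compound; concentration-effect curves were classified by fit quality and response size.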
TDP1 cell noCPT = qHTS for Inhibitors of human tyrosyl-DNA phosphodiesterase 1 (TDP1): qHTS in cells in absence of CPT; DT40 Tdp1-/- hTDP1 cells, no CPT, ATP luminescence, 48 h; Potency, µM (doses to about 46.2 µM), hits mostly inhibitors; actives 15% (n = 420,000); note: nearly all actives have a fitted effect of over 55% in size
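Stably hTDP1-transfected Tdp1-null chicken DT40 cells were treated with library compounds minus camptothecin and grown for at least 48 hr at 37 °C, after which cellular ATP was quantified by luminescence.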
TDP1 cell CPT = qHTS for Inhibitors of human tyrosyl-DNA phosphodiesterase 1 (TDP1): qHTS in cells in presence of CPT | AID 686979, 2013 | Potency, µM (titrated, usually from 46.2 µM), actives largely listed as inhibitors | chicken DT40 Tdp1-/-;hTDP1 cells + 20 nM CPT, ATP luminescence, 48 h | actives 12% (n = 420,000); note: nearly all actives have a fitted effect of over 55% in size
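Cell growth measured by CellTiter-Glo luminescence after a minimum 48 h, 37 C compound exposure with 20 nM CPT in Tdp1-knockout DT40 cells stably expressing hTDP1, seeded 400/well; qHTS titration format.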
HT1080NT lethal = qHTS for induction of synthetic lethality in tumor cells producing 2HG: qHTS for the HT-1080-NT fibrosarcoma cell line. AID 686970, 2013. actives 1.6% (n = 360,000). HT-1080-NT fibrosarcoma viability, CellTiter-Glo ATP luminescence, 48 h. Potency, µM (titrated, usually from 46.1 µM), actives largely listed as cytotoxic;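 note: NT is the 2HG producing partner of a matched IDH1 knockdown line; nearly all actives have a fitted effect of over 55% in size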
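Viability of the 2HG-overproducing fibrosarcoma line after 48 hours of compound exposure at 37 degrees C was determined by luminescence with CellTiter-Glo, and concentration-effect curves were then fitted and categorized.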
IL1B secr inh = qHTS for Inhibitors of Inflammasome Signaling: IL-1-beta AlphaLISA Primary Screen; AID 743279, 2014; THP-1 LPS/ATP IL-1B secretion, AlphaLISA, 16 h; stronger effect = lower value; activity change, % at 57.5 µM; actives 4.7% (n = 360,000); in the data active = activity change below about -50%; inconclusive = mostly about -30% to -49%
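THP-1 cells pretreated 1 hr with compounds (up to 57.5 uM final), then stimulated with LPS (250 ng/mL final) plus ATP (1.25 mM final); secreted IL-1B measured by AlphaLISA after 16 hr, decreased signal indicating inhibition.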
Hits are given with their value; n = inactive; u = inconclusive; x = no result given; [ ] = dose if it differs, or a comment. Unless noted, calls come from the whole dose curve; as a rule, active = well fitted curve in the direction sought with a large enough effect; inconclusive = small, poorly fitted or top-dose-only effect, or another doubt; inactive = no such curve, though single readings can be large; an effect the other way counts as inactive or inconclusive.

SMILES	HT1080 IDH1KD tx	TDP1 cell noCPT	TDP1 cell CPT	HT1080NT lethal	IL1B secr inh
CCN1C(=NCC2CC2)N[C@@H](c2ccccc2)C(C(=O)OC)=C1C	n	u	u	n	n
O=C(NCCc1ccccc1)C1CCCN1C(=O)Nc1ccc(Cl)cc1 (centres undefined)	n	u	16.4µM	n	n
CC(=O)c1ccc(NC(=O)CSc2ccc3nc(-c4ccccc4)cn3n2)cc1	x	26µM	u	x	x
Cc1ccc(CN2CCSc3ccc(C(=O)NCc4ccco4)cc32)cc1	u	u	u	n	u
CN(C)c1ccc(NC2=C(Cl)C(=O)c3ccccc3C2=O)cc1	2.3µM	12µM	21µM	3.3µM	-100
COc1ccccc1OCCCOc1c(C)cc(C)cc1Br	n	n	n	n	n
CC1Oc2cc3oc4c(O)c5c(cc4c(=O)c3c(O)c2C1(C)C)C=CC(C)(C)O5 (centres undefined)	n	21µM	u	n	n
O=C1CCCc2nc(N3CCN(C(c4ccccc4)c4ccccc4)CC3)ncc21	n	20.6µM	16.4µM	n	n
Cn1c(=O)c2c(nc(Br)n2CCc2ccccc2)n(C)c1=O	n[9.24 µM]	u	u	n	n
CCCn1cnc2c(SCc3ccccc3F)nc(N)nc21	u	u	n	n	n
c1ccc(-c2ccnc3nc(N4CCN(c5ccccc5)CC4)nn23)cc1	n	20.6µM	18.4µM	n	n
COc1ccc(C(=O)NN/C=C/C(=O)c2ccc(Br)cc2)cc1	n	u	23µM	n	n
O=C(c1cc(-c2ccc(Br)cc2)on1)N1CCc2ccccc2C1	n	n	n	n	n
Cc1ccc(C(=O)NCC(c2ccco2)N2CCc3ccccc32)cc1C (centres undefined)	n	16.4µM	20.6µM	n	n
Cc1ccc(Cl)cc1N1CCN(S(=O)(=O)c2ccc3c(c2)CCN3C(=O)C2CCC2)CC1	x	n	n	x	x
CCOC(=O)N1CCC(=NNC(=O)COc2cccc(C)c2)CC1	n	n	n	n	n
Nc1cccn2c(-c3ccc(Cl)c(Cl)c3)cnc12	n	u	u	n	n
CN1CCN(C(=O)C2CCN(c3ncnc4c3nc3n4CCCCC3)CC2)CC1	n	n	n	n	n
Cc1cc(=O)oc2cc(OCC3CC(c4ccc(Cl)cc4)=NO3)ccc12 (centres undefined)	n	u	28µM	n	n
Cc1ccc(S(=O)(=O)NCCS(=O)(=O)N2CCN(c3ccc(F)cc3)CC2)cc1	n	11.6µM	u	n	n
C#CCSc1nnc(CSc2nc3ccccc3s2)n1-c1ccccc1	n	18.4µM	u	n	u
CCN(CCO)c1ccc(NC(=S)Nc2cccc(S(=O)(=O)N(C)C)c2)cc1	u	u	n	n	n
COc1cc(-c2noc(C)c2-c2ccc(N(C)C)nc2)cc(OC)c1OC	0.18µM	0.037µM	0.13µM	0.0058µM	n
COCCOC(=O)N1CCCCC1c1cc(C(=O)NCc2ccc(Cl)c(Cl)c2)no1 (centres undefined)	n	u	14.6µM	n	n
C[C@]12CCC3c4ccc(O)cc4CCC3C1CCC2OC(=O)CCC1CCCC1 (some centres undefined)	x	n	n	x	x
SMILES	HT1080 IDH1KD tx	TDP1 cell noCPT	TDP1 cell CPT	HT1080NT lethal	IL1B secr inh
CCOC(=O)N1CCN(C(=O)c2cc(COc3ccc(F)cc3F)on2)CC1	n	u	u	n	n
c1cc(CNC2C3CC4CC(C3)CC2C4)ccn1 (centres undefined)	n	u	n	n	n
COc1cc(C(=O)NC(C(=O)Nc2cccc(C(C)=O)c2)C(C)C)cc(OC)c1OC (centres undefined)	n	n	n	n	n
Clc1ccccc1CNc1nc2ccccc2n2cnnc12	n	n	n	n	n
COc1ccccc1/C=C1\SC(=S)N(CCC(=O)N2CCCCC2CCO)C1=O (centres undefined)	n	u	16µM	n	u
COc1ccccc1CNc1ncnc2ccc(-c3cccc(NS(C)(=O)=O)c3)cc12	x	1.5µM	1.6µM	x	x
Cc1ccc(Oc2ccc(Cl)cc2NC(=O)c2ccc(F)cc2F)cc1	n	n	n	n	n
O=C1CCC(C(=O)OCC(=O)N2N=C3/C(=C/c4ccccc4)CCCC3C2c2ccccc2)N1 (centres undefined)	n	23µM	u	n	n
COc1ccc(S(=O)(=O)N(C)C)cc1NCC(=O)Nc1cccc(C#N)c1	n	u	n	n	n
COc1ccc(N2CCN(C(=O)c3ccc(CS(=O)(=O)c4ccc(OC)cc4)o3)CC2)cc1	n	n	n	u	n
O=C1c2ccccc2C(=O)c2c1cccc2N(CCO)CCO	n	n	n	u	n
Cc1ccc(-n2c(C)nc3c(cnn3-c3ccc(C)c(C)c3)c2=O)cc1C	n	16.4µM	18.4µM	n	n
CC(C)(C)C(=O)Cn1c(=N)n(Cc2ccccc2)c2ccccc21	u	14.6µM	20.6µM	u	n
Cc1ccc(C(=O)NCCc2ccncc2)cc1	n	n	n	n	n
COc1cc(C(=S)N2CCOCC2)ccc1OC(=O)c1cc(OC)c(OC)c(OC)c1	n	n	n	n	n
CCOc1ccc(-c2c(C)sc3nc[nH]c(=O)c23)cc1	n	16.4µM	u	n	n
CC1(C)C(=O)Nc2ccccc2N1C(=O)Cn1ncc(Cl)c(Cl)c1=O	n	23µM	23µM	n	-99
CCOc1ccccc1NC(=O)CN(c1ccc(OC)c(OC)c1)S(=O)(=O)c1ccc(C)cc1	n	u	u	n	n
COc1cc(O)ccc1CN1CCc2nnc(C(C)NC(=O)c3cc(F)ccc3F)n2CC1 (centres undefined)	x	n	n	x	x
Cc1cc2c(cc1S(=O)(=O)N1CCC(C(N)=O)CC1)OCC(=O)N2	x	n	n	x	x
N#C/C(=C\c1ccc(O)c(O)c1)C(=O)NCCCc1ccccc1	u	4.11µM	u	u	n
CC(=O)NC(NC(=S)Nc1ccc(N=Nc2ccccc2)cc1)C(Cl)(Cl)Cl (centres undefined)	u	u	u	u	n
CCCCNC(=S)NNC(=O)c1c(Cl)c(C)nn1C	n	16µM	23µM	n	n
Cc1cc(C(=O)N2CCCC(C(=O)c3ccc(Cl)cc3C)C2)no1 (centres undefined)	n	23µM	18µM	n	n
